Each structure is given as a SMILES string. The panel holds about 83,000 compounds, 20% with a hit somewhere; the sample as a whole holds those more often.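 Results are percent growth after 48 hours of single-concentration exposure. 100 means growth as in untreated cells, lower positive values show inhibition; negative values down to -100 show cell death.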 A number with no mark means an inactive call. The source made the active and inactive calls. The calls were made as follows: active = growth percent below 10; inactive = the rest.

Test systems include HCT-15 colon; HT29 colon; SNB-75 CNS; SNB-19 CNS; U251 CNS; PC-3 prostate; SK-MEL-5 melanoma; UACC-62 melanoma; LOX IMVI melanoma; SK-MEL-28 melanoma; SK-MEL-2 melanoma; EKVX NSCLC; SN12C renal; UO-31 renal; TK-10 renal; ACHN renal; CAKI-1 renal; A498 renal; CCRF-CEM leukemia; MOLT-4 leukemia.
Holding throughout (experiment): NCI-60 one-dose screen, 48 h (100 = growth as untreated, 0 = no growth, -100 = all killed)
Conditions in all cases: 10 µM unless noted

As to `NS(=O)(=O)c1cc(Br)c2c(c1)S(=O)(=O)NCN2`, the growth was 112% with HCT-15 colon; 103% in the assay on HT29 colon; 117% in the assay with SNB-75 CNS; 112% in the assay with SNB-19 CNS; 107% in the assay on U251 CNS; 105% in the assay with PC-3 prostate. In addition, the growth with SK-MEL-5 melanoma was 111%; in the assay with UACC-62 melanoma it was 111%; with LOX IMVI melanoma, 113%; in the assay with SK-MEL-28 melanoma it was 110%; with SK-MEL-2 melanoma it was 102%; in the assay with EKVX NSCLC it was 120%. Besides, the growth was 104% in the assay with SN12C renal; 96.7% in the assay on UO-31 renal; 110% in the assay with TK-10 renal; 111% in the assay with ACHN renal; 94.9% in the assay on CAKI-1 renal; 115% with A498 renal. Also, the growth is 99.7% in the assay with CCRF-CEM leukemia and 87.5% in the assay with MOLT-4 leukemia.
Take `O=[N+]([O-])c1ccc2nc(N/N=C/c3ccc(O)cc3)sc2c1`: the growth was 53.4% in the assay on HCT-15 colon; 78% in the assay on HT29 colon; 73.7% with SNB-75 CNS; 77.9% in the assay on SNB-19 CNS; 45.9% in the assay with U251 CNS; 38.4% in the assay on PC-3 prostate. Also, the growth was 58.1% in the assay with SK-MEL-5 melanoma; 81.7% with UACC-62 melanoma; 49.7% in the assay on LOX IMVI melanoma; 89% in the assay on SK-MEL-28 melanoma; -0.896% (active) in the assay on SK-MEL-2 melanoma; 85.5% with EKVX NSCLC. Besides, the growth in the assay on SN12C renal is 54.7%; in the assay on UO-31 renal, 27.5%; with TK-10 renal, 54%; in the assay with ACHN renal it was 47%; with CAKI-1 renal it was 23.2%; in the assay on A498 renal, 91.5%. Further, the growth in the assay on MOLT-4 leukemia is 24%.
Turning to `Cc1cc(NS(=O)(=O)c2ccc(NC(=O)COc3ccc(-c4cc5ccccc5[nH]4)cc3)cc2)no1`, the growth in the assay on HCT-15 colon was 24.7%; in the assay on HT29 colon, 12.3%; with SNB-75 CNS it was -12.2% (active); in the assay on SNB-19 CNS, 29.6%; in the assay on U251 CNS, 20.8%; in the assay on PC-3 prostate it was 13.3%. In addition, the growth in the assay on SK-MEL-5 melanoma was 12.4%; in the assay with UACC-62 melanoma, 31.4%; in the assay with LOX IMVI melanoma, 4.54% (active); in the assay with SK-MEL-28 melanoma it was 18.9%; in the assay on SK-MEL-2 melanoma, 27.3%; with EKVX NSCLC, 54.4%. Also, the growth with SN12C renal is 39.2%; with UO-31 renal it was 26.4%; with TK-10 renal, 52.6%; with ACHN renal, 21.7%; in the assay on CAKI-1 renal, 57.5%; in the assay with A498 renal it was 42.9%. For the same compound, in the assay on MOLT-4 leukemia, the growth is -2.31% (active).
On to `Cn1c(=O)c2c(-c3ccccc3F)n(-c3ccc4c(c3)OCO4)cc2n(C)c1=O`, for which the growth in the assay with HCT-15 colon was 87.8%; in the assay with HT29 colon, 112%; with SNB-75 CNS it was 80.9%; in the assay on SNB-19 CNS it was 99.6%; in the assay on U251 CNS, 92.1%; with PC-3 prostate it was 74.7%. The growth in the assay with SK-MEL-5 melanoma was 67.3%; with UACC-62 melanoma, 86.2%; in the assay on LOX IMVI melanoma, 95.9%; with SK-MEL-28 melanoma it was 100%; with SK-MEL-2 melanoma, 133%; in the assay on EKVX NSCLC it was 87.6%. In addition, the growth in the assay on SN12C renal is 90.4%; with UO-31 renal, 82.4%; in the assay with TK-10 renal, 115%; in the assay on ACHN renal it was 100%; in the assay with CAKI-1 renal, 89.6%; in the assay with A498 renal, 69.5%. In the assay with MOLT-4 leukemia, the growth is 72.9%.
As for `COc1ccccc1CNCCCCCCCCCCCCN1C(=O)c2ccc3c4c(ccc(c24)C1=O)C(=O)N(CCCCCCCCCCCCNCc1ccccc1OC)C3=O`, the growth with HCT-15 colon is 77.7%; in the assay with HT29 colon it was 53.4%; in the assay on SNB-75 CNS, -13.3% (active); in the assay on SNB-19 CNS, 58.1%; in the assay with U251 CNS it was -28.6% (active); with PC-3 prostate, 27.7%. Moreover, the growth in the assay on SK-MEL-5 melanoma is 78.4%; with UACC-62 melanoma, 105%; in the assay on LOX IMVI melanoma it was 56.4%; in the assay on SK-MEL-28 melanoma it was 81.1%; with SK-MEL-2 melanoma, 107%; in the assay with EKVX NSCLC, 109%. The growth in the assay with SN12C renal is 74.1%; in the assay with UO-31 renal it was 109%; in the assay with TK-10 renal it was -46.7% (active); in the assay with ACHN renal it was 78.4%; in the assay on CAKI-1 renal, 102%; in the assay with A498 renal it was -60.4% (active). For the same compound, the figures for the growth in the assay on CCRF-CEM leukemia and in the assay on MOLT-4 leukemia were 50.4% and 64.6%, respectively.
As to `CC1CCCCN1S(=O)(=O)c1ccc(CN=C=S)cc1` (stereo unspecified), the growth in the assay with HCT-15 colon is 19.2%; with HT29 colon it was 50.5%; with SNB-75 CNS, 69.3%; in the assay with SNB-19 CNS it was 77.9%; in the assay on U251 CNS it was 68.8%; with PC-3 prostate, 74.4%. Besides, the growth in the assay with SK-MEL-5 melanoma is 91.5%; with UACC-62 melanoma, 84.5%; in the assay on LOX IMVI melanoma, 3.54% (active); in the assay on SK-MEL-28 melanoma it was 88.5%; in the assay on SK-MEL-2 melanoma it was 94.5%; with EKVX NSCLC, 99.2%. Moreover, the growth was 66.1% in the assay on SN12C renal; 54% with UO-31 renal; 64.4% in the assay on TK-10 renal; 4.78% (active) with ACHN renal; 51.2% in the assay with CAKI-1 renal; 79% in the assay with A498 renal. The growth with CCRF-CEM leukemia is 39.2%; in the assay on MOLT-4 leukemia it was 31.1%.
Take `COc1cc(C2C3=C(COC3=O)N(CCO)c3cc4c(cc32)OCO4)cc(OC)c1O` (stereo unspecified): the growth is 44.8% in the assay with HCT-15 colon; 8.44% (active) in the assay with HT29 colon; -11.3% (active) in the assay on SNB-75 CNS; 41.5% in the assay on SNB-19 CNS; 21.4% in the assay on U251 CNS; 29.5% in the assay on PC-3 prostate. Besides, the growth with SK-MEL-5 melanoma was 29.3%; in the assay with UACC-62 melanoma it was 26.2%; with LOX IMVI melanoma, 40.1%; in the assay with SK-MEL-28 melanoma, 59.5%; with SK-MEL-2 melanoma, 25%; in the assay on EKVX NSCLC, 57.2%. Besides, the growth is 52.7% in the assay on SN12C renal; 57.9% with UO-31 renal; 61.8% in the assay with TK-10 renal; 37.9% in the assay with ACHN renal; 60.4% in the assay on CAKI-1 renal; -2.62% (active) with A498 renal. Also, the growth in the assay with CCRF-CEM leukemia was 28.6%; in the assay with MOLT-4 leukemia, 47.6%.
For the compound `COc1ncnc2c1ncn2C/C(Br)=C(\Br)CCl`, the growth in the assay on HCT-15 colon was 31.6%; in the assay with HT29 colon it was -56.8% (active); in the assay with SNB-75 CNS it was 46.6%; in the assay on SNB-19 CNS, 89.9%; in the assay on U251 CNS it was -71.8% (active); with PC-3 prostate, 46.4%. Also, the growth with SK-MEL-5 melanoma is 53.7%; in the assay on UACC-62 melanoma, 57.3%; in the assay with LOX IMVI melanoma, -87.2% (active); with SK-MEL-28 melanoma, 77.4%; in the assay with SK-MEL-2 melanoma, 51.6%; in the assay on EKVX NSCLC it was 114%. Besides, the growth in the assay with SN12C renal was 10.8%; in the assay with UO-31 renal, -56.8% (active); in the assay with TK-10 renal, 51.3%; in the assay with ACHN renal, 14.9%; in the assay with CAKI-1 renal it was 96.2%; with A498 renal, 94.8%. Besides, the growth in the assay on MOLT-4 leukemia is 18.9%.

The record behind these values is PubChem BioAssay (NCI).
